Our source for the growth values is PubChem BioAssay (NCI).

What all share (experiment): NCI-60 one-dose screen, 48 h (100 = growth as untreated, 0 = no growth, -100 = all killed)
For one test, the system named is SR leukemia. The settings on record: 10 µM unless noted.
For the next test, the system named is RPMI-8226 leukemia. The settings on record: 10 µM unless noted.
For a further test, the system named is OVCAR-8 ovarian. The settings on record: 10 µM unless noted.
In another test the test system is OVCAR-5 ovarian. Particulars: 10 µM unless noted.
For another test, the system named is OVCAR-4 ovarian. Particulars: 10 µM unless noted.
For the next test, the system named is SK-OV-3 ovarian. Particulars: 10 µM unless noted.
A further test has as its system IGROV1 ovarian. Particulars: 10 µM unless noted.
Another test deals with OVCAR-3 ovarian. Particulars: 10 µM unless noted.
A further test relates to NCI/ADR-RES ovarian. The settings on record: 10 µM unless noted.
A further test relates to T-47D breast. Particulars: 10 µM unless noted.
Another test deals with BT-549 breast. The settings on record: 10 µM unless noted.
The next test concerns MDA-MB-435 melanoma. The settings on record: 10 µM unless noted.
The test system of the next test is SW-620 colon. The settings on record: 10 µM unless noted.
Another test deals with MCF7 breast. Particulars: 10 µM unless noted.
Another test relates to HCT-116 colon. Particulars: 10 µM unless noted.
The next test has as its system HCC-2998 colon. The settings on record: 10 µM.
The test system of the next test is KM12 colon. Particulars: 10 µM unless noted.

This is part of a sample that, as a whole, favours compounds with a hit. Of some 83,000 tested, about 20% had one in any assay.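 The test compound was applied at a single concentration to cells in 96-well plates for 48 hours, and percent growth was recorded.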 A number with no mark means an inactive call. The source made the active and inactive calls. How the source made its calls: active means growth percent below 10; inactive means the rest.

As to `Cc1ccccc1N1C(c2ccccc2)=NNC12C=CC(=O)C=C2Cl` (stereo unspecified), the growth in the test on SR leukemia is 90.6%; with RPMI-8226 leukemia, 109%; with OVCAR-8 ovarian it was 96.7%; in the test on OVCAR-5 ovarian it was 87.8%; with OVCAR-4 ovarian it was 117%; in the test with SK-OV-3 ovarian it was 90.2%. Besides, the growth with IGROV1 ovarian was 100%; in the test on OVCAR-3 ovarian, 118%; with NCI/ADR-RES ovarian, 98.7%; with T-47D breast, 117%; with BT-549 breast, 106%; in the test on MDA-MB-435 melanoma it was 112%. The growth in the test on SW-620 colon was 119%; with MCF7 breast, 98%; with HCT-116 colon it was 103%; in the test on HCC-2998 colon, 102%; in the test with KM12 colon, 110%.

Turning to `Cc1cnc(Nc2ccc(OCCN3CCCC3)cc2)nc1Nc1cccc(S(=O)(=O)NC(C)(C)C)c1`, the growth was -11.4% (active) with SR leukemia; -33.8% (active) in the test on RPMI-8226 leukemia; 3.89% (active) in the test on OVCAR-8 ovarian; 7.41% (active) in the test on OVCAR-5 ovarian; 26.3% in the test on OVCAR-4 ovarian; -86.8% (active) in the test with SK-OV-3 ovarian. The growth with IGROV1 ovarian is -11.8% (active); in the test on OVCAR-3 ovarian, 28.2%; in the test with NCI/ADR-RES ovarian, 30.5%; in the test with T-47D breast, 12.5%; in the test on BT-549 breast, -0.344% (active); with MDA-MB-435 melanoma, 13.5%. The growth with SW-620 colon is -21.3% (active); with MCF7 breast, 0.924% (active); in the test with HCT-116 colon, 1.03% (active); with HCC-2998 colon, -25.9% (active); with KM12 colon it was 5.75% (active).

Regarding `CCc1nc(C(N)=O)c(Nc2ccc(N3CCC(N4CCN(C)CC4)CC3)c(OC)c2)nc1NC1CCOCC1`, the growth in the test on SR leukemia was 1.01% (active); with RPMI-8226 leukemia, 28.3%; in the test with OVCAR-8 ovarian, 39.6%; with OVCAR-5 ovarian, 26.5%; in the test with OVCAR-4 ovarian, 81.2%; in the test on SK-OV-3 ovarian, 4.92% (active). The growth with IGROV1 ovarian is 4.12% (active); with OVCAR-3 ovarian, 53.4%; with NCI/ADR-RES ovarian, 32%; in the test with T-47D breast, 65.1%; in the test on BT-549 breast, 19.9%; in the test with MDA-MB-435 melanoma, 52.3%. The growth was 3.96% (active) in the test on SW-620 colon; 25.6% in the test on MCF7 breast; 5.33% (active) in the test on HCT-116 colon; 61.4% in the test with HCC-2998 colon; 13.8% in the test with KM12 colon.

In the case of `O=C(NOC[C@H](O)CO)c1ccc(F)c(F)c1Nc1ccc(I)cc1F`, the growth was 45.7% with SR leukemia; 59.7% in the test on RPMI-8226 leukemia; 43.5% in the test with OVCAR-8 ovarian; 9.99% (active) in the test on OVCAR-5 ovarian; 62% in the test with OVCAR-4 ovarian; 46.3% with SK-OV-3 ovarian. The growth with IGROV1 ovarian is 14.1%; in the test with OVCAR-3 ovarian, 95.1%; with NCI/ADR-RES ovarian it was 59.2%; with T-47D breast, 62.2%; in the test with BT-549 breast, 80.4%; with MDA-MB-435 melanoma, 33%. Further, the growth with SW-620 colon is 18.5%; in the test with MCF7 breast, 93.3%; with HCT-116 colon it was 11.5%; in the test on HCC-2998 colon, -15.9% (active); in the test with KM12 colon it was 24.1%.

For the molecule `CO[C@H]1C[C@@H]2CC[C@@H](C)[C@@](O)(O2)C(=O)C(=O)N2CCCC[C@H]2C(=O)O[C@H]([C@H](C)C[C@@H]2CC[C@@H](OC(=O)C(C)(CO)CO)[C@H](OC)C2)CC(=O)[C@H](C)/C=C(\C)[C@@H](O)[C@@H](OC)C(=O)[C@H](C)C[C@H](C)\C=C/C=C/C=C/1C`, the growth was 3.69% (active) in the test on SR leukemia; 11.4% in the test with RPMI-8226 leukemia; 22.3% in the test on OVCAR-8 ovarian; 47.1% in the test on OVCAR-5 ovarian; 28.2% in the test on OVCAR-4 ovarian; 20.4% in the test with SK-OV-3 ovarian. In addition, the growth is 11.4% in the test with IGROV1 ovarian; 33.5% in the test on OVCAR-3 ovarian; 45.9% with NCI/ADR-RES ovarian; -6.15% (active) with T-47D breast; 0.892% (active) with BT-549 breast; 33.1% with MDA-MB-435 melanoma. Besides, the growth in the test with SW-620 colon is 42.7%; in the test with MCF7 breast it was 5.53% (active); in the test on HCT-116 colon, 23.8%; with HCC-2998 colon it was 41.6%; in the test on KM12 colon it was 34.1%.

`CNS(=O)(=O)Nc1nccc(Cc2c(C)c3ccc(Oc4ncccn4)cc3oc2=O)c1F`: the growth in the test with SR leukemia is 58.3%; with RPMI-8226 leukemia, 55.3%; in the test with OVCAR-8 ovarian, 63.2%; in the test with OVCAR-5 ovarian, 20.4%; with OVCAR-4 ovarian it was 55%; in the test on SK-OV-3 ovarian it was 53.3%. Moreover, the growth in the test on IGROV1 ovarian was 28.7%; in the test on OVCAR-3 ovarian, 76.2%; with NCI/ADR-RES ovarian, 70.6%; in the test with T-47D breast, 60.1%; in the test on BT-549 breast, 68.6%; in the test on MDA-MB-435 melanoma, 37.1%. For the same molecule, the growth with SW-620 colon was 29%; in the test with MCF7 breast, 79.2%; in the test with HCT-116 colon it was 19.2%; with HCC-2998 colon, 1.07% (active); in the test with KM12 colon, 26.1%.

`CNC(=O)c1ccc(Nc2ncc(C(F)(F)F)c(NCc3nccnc3N(C)S(C)(=O)=O)n2)cc1`: the growth was -21.3% (active) in the test on SR leukemia; -26.7% (active) with RPMI-8226 leukemia; -0.118% (active) in the test with OVCAR-8 ovarian; 0.954% (active) in the test on OVCAR-5 ovarian; 1.68% (active) in the test with OVCAR-4 ovarian; -21.1% (active) in the test on SK-OV-3 ovarian. The growth in the test with IGROV1 ovarian was 3.11% (active); with OVCAR-3 ovarian, 9.41% (active); in the test with NCI/ADR-RES ovarian, 29.8%; with T-47D breast, -12.4% (active); in the test with BT-549 breast it was -5.77% (active); in the test on MDA-MB-435 melanoma it was 8.89% (active). In addition, the growth in the test with SW-620 colon was -4.11% (active); with MCF7 breast, 2.04% (active); with HCT-116 colon it was 1.19% (active); with HCC-2998 colon, 8.5% (active); with KM12 colon, 1.91% (active).

For the molecule `O=C1C=CC2(NN=C(c3ccccc3)N2c2ccc(Cl)cc2)c2cccc(O)c21` (stereo unspecified), the growth with SR leukemia was 36.8%; in the test with RPMI-8226 leukemia, 64%; with OVCAR-8 ovarian, 43.4%; in the test with OVCAR-5 ovarian, 47.6%; in the test on OVCAR-4 ovarian it was 43.3%; in the test with SK-OV-3 ovarian, 102%. For the same molecule, the growth in the test on IGROV1 ovarian was 66.7%; with OVCAR-3 ovarian it was 13.5%; with NCI/ADR-RES ovarian it was 45.1%; in the test on T-47D breast, 87.2%; in the test on BT-549 breast it was 33.5%; in the test on MDA-MB-435 melanoma, -91.5% (active). The growth was 52.5% in the test with SW-620 colon; 45.4% in the test with MCF7 breast; 26.1% in the test with HCT-116 colon; 64.4% in the test on HCC-2998 colon; 58.6% in the test on KM12 colon.
